# How the values were obtained:
# Assay in all cases: DAPPL (digital affinity profiling via proximity ligation, sequencing); 10 mM Tris-HCl pH 7.5, 50 mM NaCl, 1 mM DTT, 4% glycerol, room temperature, 30 min; GST-TFs on glutathione beads, 16-mer random dsDNA library, 0.1% formaldehyde crosslink after washing; high values mean tight binding
# FLI1 = target: T1, FLI1 (Homo sapiens, UniProt Q01543 1-452); conditions: protein: recombinant; tags: N-terminal GST; dsDNA, one strand shown
# T1 sequence: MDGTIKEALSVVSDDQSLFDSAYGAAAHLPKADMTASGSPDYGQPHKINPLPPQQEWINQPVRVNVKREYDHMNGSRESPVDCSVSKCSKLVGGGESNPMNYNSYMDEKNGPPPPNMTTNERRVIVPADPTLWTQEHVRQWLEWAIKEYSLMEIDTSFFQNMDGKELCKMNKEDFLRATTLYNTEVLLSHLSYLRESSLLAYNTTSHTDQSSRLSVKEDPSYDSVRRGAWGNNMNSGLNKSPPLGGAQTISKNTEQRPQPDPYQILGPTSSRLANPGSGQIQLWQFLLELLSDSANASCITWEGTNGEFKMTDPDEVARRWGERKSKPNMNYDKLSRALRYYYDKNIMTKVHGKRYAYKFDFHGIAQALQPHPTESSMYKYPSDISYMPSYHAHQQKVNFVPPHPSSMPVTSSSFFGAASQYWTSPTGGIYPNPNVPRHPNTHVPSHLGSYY
# How it was run: (§1)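 Sequencing on an Illumina NextSeq500 followed washing, crosslinking with 0.1% formaldehyde, proximity ligation (BsaI/T4 ligase, 1 h, 37 °C) and PCR amplification of pools that had been incubated for 30 min at room temperature with 200 nmole of a random double-stranded 16-mer DNA library in Tris/NaCl/DTT/glycerol buffer. Each pool held DNA-barcoded human transcription factors, expressed in yeast as GST fusions and captured on glutathione beads, plus a tag-only sample. Binding signal is a hexamer's read frequency for a factor divided by its frequency in the tag-only sample.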
# ELK1 = target: T2, ELK1 (Homo sapiens, UniProt P19419 1-428); conditions: protein: recombinant; tags: N-terminal GST; dsDNA, one strand shown
# T2 sequence: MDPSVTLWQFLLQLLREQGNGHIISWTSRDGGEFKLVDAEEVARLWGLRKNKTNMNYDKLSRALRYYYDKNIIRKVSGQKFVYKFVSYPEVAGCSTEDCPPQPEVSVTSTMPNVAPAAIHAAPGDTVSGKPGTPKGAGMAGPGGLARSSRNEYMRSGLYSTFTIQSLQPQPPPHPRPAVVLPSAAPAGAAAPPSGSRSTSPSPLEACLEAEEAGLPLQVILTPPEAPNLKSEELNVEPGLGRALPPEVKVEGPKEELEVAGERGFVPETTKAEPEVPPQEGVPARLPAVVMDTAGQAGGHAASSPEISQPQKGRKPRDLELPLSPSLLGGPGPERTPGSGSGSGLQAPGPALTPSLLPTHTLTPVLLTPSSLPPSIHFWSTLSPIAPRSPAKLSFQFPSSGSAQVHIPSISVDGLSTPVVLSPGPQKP
# How it was run: as §1
# GABPA = target: T3, GABPA (Homo sapiens, UniProt Q06546 1-454); conditions: protein: recombinant; tags: N-terminal GST; dsDNA, one strand shown
# T3 sequence: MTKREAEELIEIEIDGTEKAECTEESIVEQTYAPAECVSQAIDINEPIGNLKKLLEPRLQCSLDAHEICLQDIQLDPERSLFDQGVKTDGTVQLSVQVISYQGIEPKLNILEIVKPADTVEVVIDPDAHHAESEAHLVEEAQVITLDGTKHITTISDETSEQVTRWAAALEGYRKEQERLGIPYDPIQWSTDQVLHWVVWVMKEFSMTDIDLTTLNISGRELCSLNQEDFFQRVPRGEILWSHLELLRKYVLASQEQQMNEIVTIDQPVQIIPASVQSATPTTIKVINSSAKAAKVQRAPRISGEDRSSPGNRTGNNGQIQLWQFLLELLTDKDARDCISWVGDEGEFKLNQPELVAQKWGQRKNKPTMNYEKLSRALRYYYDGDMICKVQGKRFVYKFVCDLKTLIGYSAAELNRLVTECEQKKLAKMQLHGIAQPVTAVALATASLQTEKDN
# How it was run: as §1
# ERG = target: T4, ERG (Homo sapiens, UniProt P11308 1-479); conditions: protein: recombinant; tags: N-terminal GST; dsDNA, one strand shown
# T4 sequence: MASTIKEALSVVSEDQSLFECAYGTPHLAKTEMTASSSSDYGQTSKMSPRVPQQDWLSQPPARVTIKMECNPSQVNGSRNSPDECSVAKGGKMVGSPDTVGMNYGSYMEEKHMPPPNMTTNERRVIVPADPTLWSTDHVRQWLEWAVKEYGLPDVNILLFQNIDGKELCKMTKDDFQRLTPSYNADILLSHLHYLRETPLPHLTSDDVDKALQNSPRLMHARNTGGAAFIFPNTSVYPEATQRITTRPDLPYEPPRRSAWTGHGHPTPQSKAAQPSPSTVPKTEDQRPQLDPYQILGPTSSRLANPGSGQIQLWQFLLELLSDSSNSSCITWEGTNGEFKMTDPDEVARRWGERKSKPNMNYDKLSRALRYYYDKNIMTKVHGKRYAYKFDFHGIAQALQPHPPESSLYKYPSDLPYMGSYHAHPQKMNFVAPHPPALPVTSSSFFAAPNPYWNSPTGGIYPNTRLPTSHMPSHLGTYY
# How it was run: as §1
# ELF1 = ELF1 (Homo sapiens, UniProt P32519 1-619); conditions: protein: recombinant; tags: N-terminal GST; dsDNA, one strand shown
# How it was run: as §1
# EHF = target: T5, EHF (Homo sapiens, UniProt Q9NZC4 1-300); conditions: protein: recombinant; tags: N-terminal GST; dsDNA, one strand shown
# T5 sequence: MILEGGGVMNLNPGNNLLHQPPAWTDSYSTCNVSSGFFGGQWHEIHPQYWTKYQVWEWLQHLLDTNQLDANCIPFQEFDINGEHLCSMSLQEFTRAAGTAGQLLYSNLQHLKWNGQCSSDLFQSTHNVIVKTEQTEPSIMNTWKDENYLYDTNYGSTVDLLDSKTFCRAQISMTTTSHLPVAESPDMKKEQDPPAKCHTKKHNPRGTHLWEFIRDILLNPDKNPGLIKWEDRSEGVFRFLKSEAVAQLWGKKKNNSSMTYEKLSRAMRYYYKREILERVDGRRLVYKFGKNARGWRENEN
# How it was run: as §1
# SPI1 = SPI1 (Homo sapiens, UniProt P17947 1-270); conditions: protein: recombinant; tags: N-terminal GST; dsDNA, one strand shown
# How it was run: as §1
# SPIB = SPIB (Homo sapiens, UniProt Q01892 1-262); conditions: protein: recombinant; tags: N-terminal GST; dsDNA, one strand shown
# How it was run: as §1
# ELK3 = target: T6, ELK3 (Homo sapiens, UniProt P41970 1-407); conditions: protein: recombinant; tags: N-terminal GST; dsDNA, one strand shown
# T6 sequence: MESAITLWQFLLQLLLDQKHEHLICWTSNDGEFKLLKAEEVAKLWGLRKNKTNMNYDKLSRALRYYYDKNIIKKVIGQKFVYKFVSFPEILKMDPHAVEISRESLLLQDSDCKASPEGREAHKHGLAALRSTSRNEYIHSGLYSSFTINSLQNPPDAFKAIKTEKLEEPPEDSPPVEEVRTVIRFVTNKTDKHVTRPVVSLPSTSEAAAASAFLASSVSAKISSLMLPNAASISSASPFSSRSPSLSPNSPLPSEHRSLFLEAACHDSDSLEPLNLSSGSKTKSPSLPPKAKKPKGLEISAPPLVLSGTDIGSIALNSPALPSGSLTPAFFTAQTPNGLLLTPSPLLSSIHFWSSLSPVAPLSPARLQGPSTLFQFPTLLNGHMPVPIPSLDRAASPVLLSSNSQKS
# How it was run: as §1
# FEV = target: T7, FEV (Homo sapiens, UniProt Q99581 1-238); conditions: protein: recombinant; tags: N-terminal GST; dsDNA, one strand shown
# T7 sequence: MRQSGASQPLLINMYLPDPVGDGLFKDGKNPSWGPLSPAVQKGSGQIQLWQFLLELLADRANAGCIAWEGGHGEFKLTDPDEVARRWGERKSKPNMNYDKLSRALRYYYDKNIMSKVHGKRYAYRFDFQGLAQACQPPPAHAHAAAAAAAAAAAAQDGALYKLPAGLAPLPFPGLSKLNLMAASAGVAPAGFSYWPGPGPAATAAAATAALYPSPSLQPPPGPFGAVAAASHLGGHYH
# How it was run: as §1
# ETV5 = ETV5 (Homo sapiens, UniProt P41161 1-510); conditions: protein: recombinant; tags: N-terminal GST; dsDNA, one strand shown
# How it was run: as §1
# HSF1 = HSF1 (Homo sapiens, UniProt Q00613 1-529); conditions: protein: recombinant; tags: N-terminal GST; chain copies: 3; dsDNA, one strand shown
# How it was run: as §1
# SPIC = target: T8, SPIC (Homo sapiens, UniProt Q8N5J4 1-248); conditions: protein: recombinant; tags: N-terminal GST; dsDNA, one strand shown
# T8 sequence: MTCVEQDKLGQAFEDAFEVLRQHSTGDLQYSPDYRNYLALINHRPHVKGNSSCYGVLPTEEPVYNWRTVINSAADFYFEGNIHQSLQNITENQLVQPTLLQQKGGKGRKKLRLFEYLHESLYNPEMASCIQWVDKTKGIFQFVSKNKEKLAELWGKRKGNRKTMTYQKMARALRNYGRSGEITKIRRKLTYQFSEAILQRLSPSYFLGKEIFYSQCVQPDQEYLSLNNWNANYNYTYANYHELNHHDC
# How it was run: as §1
# ELF4 = ELF4 (Homo sapiens, UniProt Q99607 1-663); conditions: protein: recombinant; tags: N-terminal GST; dsDNA, one strand shown
# How it was run: as §1
# ELK4 = target: T9, ELK4 (Homo sapiens, UniProt P28324-2 1-405); conditions: protein: recombinant; tags: N-terminal GST; dsDNA, one strand shown
# T9 sequence: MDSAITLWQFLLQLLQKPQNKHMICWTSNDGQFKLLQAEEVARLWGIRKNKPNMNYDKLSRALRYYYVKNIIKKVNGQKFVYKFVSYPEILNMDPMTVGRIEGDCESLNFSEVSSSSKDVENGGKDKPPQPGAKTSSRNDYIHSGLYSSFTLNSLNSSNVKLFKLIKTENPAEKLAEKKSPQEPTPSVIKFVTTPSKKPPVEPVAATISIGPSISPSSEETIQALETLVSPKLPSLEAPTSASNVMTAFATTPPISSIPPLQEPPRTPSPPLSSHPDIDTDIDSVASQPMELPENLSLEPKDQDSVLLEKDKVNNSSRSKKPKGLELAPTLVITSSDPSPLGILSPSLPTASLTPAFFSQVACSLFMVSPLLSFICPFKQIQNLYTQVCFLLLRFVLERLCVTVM
# How it was run: as §1
# ETV2 = target: T10, ETV2 (Homo sapiens, UniProt O00321 1-342); conditions: protein: recombinant; tags: N-terminal GST; dsDNA, one strand shown
# T10 sequence: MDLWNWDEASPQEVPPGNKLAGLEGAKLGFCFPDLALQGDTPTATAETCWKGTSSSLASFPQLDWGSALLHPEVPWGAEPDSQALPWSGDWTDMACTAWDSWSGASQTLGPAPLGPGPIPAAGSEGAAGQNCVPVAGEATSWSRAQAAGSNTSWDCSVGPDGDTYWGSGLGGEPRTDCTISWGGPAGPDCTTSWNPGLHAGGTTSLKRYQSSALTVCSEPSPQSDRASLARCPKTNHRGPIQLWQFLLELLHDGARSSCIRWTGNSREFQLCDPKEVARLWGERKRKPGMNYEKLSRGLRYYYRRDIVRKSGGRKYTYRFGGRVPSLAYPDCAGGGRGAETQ
# How it was run: as §1
# ELF3 = target: T11, ELF3 (Homo sapiens, UniProt P78545 1-371); conditions: protein: recombinant; tags: N-terminal GST; dsDNA, one strand shown
# T11 sequence: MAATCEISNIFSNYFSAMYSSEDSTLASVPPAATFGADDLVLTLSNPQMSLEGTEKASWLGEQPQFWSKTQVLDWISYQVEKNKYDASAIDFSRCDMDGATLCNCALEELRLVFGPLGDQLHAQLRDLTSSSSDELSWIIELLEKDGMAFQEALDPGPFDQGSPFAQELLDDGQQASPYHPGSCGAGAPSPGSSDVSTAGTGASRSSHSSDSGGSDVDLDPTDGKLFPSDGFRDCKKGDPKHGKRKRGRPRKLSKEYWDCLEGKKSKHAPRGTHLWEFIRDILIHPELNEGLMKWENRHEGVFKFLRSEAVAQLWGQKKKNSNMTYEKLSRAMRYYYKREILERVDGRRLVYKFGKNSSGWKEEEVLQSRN
# How it was run: as §1
# CRX = CRX (Homo sapiens, UniProt O43186 1-299); conditions: protein: recombinant; tags: N-terminal GST; dsDNA, one strand shown
# How it was run: as §1
# ETV1 = ETV1 (Homo sapiens, UniProt P50549 1-477); conditions: protein: recombinant; tags: N-terminal GST; dsDNA, one strand shown
# How it was run: as §1
# Sequence of SPIB (Q01892 whole entry): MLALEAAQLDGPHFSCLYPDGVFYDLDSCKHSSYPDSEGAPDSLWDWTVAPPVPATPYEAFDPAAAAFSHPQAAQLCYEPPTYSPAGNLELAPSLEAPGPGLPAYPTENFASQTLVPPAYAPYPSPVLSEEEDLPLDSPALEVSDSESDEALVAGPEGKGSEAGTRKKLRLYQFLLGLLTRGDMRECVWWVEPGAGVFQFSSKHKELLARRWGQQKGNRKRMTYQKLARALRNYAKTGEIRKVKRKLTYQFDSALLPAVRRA
# Sequence of ETV1 (P50549 whole entry): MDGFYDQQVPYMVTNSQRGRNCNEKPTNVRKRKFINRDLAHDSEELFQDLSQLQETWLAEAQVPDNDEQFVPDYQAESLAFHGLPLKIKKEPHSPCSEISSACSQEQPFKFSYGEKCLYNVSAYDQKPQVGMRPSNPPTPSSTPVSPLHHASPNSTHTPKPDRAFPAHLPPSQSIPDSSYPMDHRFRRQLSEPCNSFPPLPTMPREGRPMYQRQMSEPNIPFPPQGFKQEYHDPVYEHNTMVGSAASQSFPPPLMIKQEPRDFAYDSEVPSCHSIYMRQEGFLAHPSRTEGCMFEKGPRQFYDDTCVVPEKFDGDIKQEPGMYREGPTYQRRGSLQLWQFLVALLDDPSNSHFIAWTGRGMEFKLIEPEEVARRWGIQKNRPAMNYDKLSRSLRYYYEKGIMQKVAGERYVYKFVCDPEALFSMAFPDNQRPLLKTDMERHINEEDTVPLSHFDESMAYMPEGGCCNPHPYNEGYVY
# Sequence of CRX (O43186 whole entry): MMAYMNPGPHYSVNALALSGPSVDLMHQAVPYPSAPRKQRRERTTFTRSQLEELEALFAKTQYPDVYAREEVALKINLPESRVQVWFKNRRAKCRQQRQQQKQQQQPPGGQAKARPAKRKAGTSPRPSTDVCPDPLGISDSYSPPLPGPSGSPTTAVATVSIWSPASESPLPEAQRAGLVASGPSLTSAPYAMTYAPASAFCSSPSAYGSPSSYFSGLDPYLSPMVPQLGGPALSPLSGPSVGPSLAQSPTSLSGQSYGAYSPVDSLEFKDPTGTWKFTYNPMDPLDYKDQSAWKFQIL
# Sequence of ELF1 (P32519 whole entry): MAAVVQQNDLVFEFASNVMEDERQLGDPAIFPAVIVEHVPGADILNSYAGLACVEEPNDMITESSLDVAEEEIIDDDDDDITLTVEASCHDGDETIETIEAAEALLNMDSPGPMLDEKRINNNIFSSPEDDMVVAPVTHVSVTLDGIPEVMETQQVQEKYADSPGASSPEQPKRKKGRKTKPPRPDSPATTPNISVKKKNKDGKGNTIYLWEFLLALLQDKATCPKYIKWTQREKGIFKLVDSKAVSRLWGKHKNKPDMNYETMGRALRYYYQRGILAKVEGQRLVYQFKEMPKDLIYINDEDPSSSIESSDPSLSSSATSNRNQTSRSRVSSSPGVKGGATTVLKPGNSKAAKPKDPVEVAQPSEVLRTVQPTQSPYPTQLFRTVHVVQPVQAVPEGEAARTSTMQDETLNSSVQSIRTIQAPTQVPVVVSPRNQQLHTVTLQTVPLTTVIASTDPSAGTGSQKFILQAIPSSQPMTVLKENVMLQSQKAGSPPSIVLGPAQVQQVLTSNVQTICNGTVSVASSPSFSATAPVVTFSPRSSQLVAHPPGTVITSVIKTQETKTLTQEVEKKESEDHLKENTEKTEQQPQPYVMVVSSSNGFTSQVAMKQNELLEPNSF
# Sequence of ETV5 (P41161 whole entry): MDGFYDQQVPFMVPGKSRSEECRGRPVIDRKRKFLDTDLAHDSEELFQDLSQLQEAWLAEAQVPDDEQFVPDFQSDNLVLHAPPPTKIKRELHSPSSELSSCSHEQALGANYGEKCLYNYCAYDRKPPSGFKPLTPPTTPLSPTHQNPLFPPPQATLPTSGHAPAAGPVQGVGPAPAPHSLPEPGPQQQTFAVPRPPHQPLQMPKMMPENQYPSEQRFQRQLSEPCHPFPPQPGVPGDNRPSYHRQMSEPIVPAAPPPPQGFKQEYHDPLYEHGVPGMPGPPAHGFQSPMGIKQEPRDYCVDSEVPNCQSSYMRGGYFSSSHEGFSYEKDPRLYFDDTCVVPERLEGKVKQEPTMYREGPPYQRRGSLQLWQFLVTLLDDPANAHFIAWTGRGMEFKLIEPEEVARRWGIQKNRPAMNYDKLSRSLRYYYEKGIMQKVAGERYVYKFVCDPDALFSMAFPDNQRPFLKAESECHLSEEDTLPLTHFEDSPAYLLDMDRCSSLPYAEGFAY
# Sequence of HSF1 (Q00613 whole entry): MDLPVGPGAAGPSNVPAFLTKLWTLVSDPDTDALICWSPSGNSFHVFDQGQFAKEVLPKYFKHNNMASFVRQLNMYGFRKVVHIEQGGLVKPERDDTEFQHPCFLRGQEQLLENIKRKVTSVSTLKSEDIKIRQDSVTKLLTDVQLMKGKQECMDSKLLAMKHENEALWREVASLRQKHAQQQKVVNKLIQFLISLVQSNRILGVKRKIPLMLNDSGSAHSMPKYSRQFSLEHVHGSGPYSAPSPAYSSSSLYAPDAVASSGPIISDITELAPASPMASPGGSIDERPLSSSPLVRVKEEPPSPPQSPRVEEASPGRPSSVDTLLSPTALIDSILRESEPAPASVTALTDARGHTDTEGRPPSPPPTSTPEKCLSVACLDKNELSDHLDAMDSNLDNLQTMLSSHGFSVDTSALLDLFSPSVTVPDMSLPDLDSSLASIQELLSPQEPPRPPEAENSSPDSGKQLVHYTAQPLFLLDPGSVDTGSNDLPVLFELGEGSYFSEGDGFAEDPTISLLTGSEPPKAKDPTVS
# Sequence of ELF4 (Q99607 whole entry): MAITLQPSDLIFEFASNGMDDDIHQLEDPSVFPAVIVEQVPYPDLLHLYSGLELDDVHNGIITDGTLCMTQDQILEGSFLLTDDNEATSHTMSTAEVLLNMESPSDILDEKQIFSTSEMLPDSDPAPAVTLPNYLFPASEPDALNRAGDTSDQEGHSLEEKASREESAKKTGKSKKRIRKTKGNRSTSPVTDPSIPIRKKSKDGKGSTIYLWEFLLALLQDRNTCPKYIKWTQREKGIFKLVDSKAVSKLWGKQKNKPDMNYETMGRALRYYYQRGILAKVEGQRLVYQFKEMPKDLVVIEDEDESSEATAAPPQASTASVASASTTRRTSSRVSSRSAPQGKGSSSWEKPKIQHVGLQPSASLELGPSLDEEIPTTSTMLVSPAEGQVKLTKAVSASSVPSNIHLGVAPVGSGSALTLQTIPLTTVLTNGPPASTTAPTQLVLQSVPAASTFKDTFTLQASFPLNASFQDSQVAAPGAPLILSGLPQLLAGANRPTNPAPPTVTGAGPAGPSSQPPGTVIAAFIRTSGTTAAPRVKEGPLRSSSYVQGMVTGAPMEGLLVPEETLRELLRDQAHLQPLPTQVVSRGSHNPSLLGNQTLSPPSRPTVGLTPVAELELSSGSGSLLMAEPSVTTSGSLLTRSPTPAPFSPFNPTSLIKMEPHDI
sequence,measurement,setting,value
ATGCCT,binding signal,FLI1,"1.38 fold enrichment (6-mer frequency, TF over GST control)"
same,binding signal,ELK1,"1.4 fold enrichment (6-mer frequency, TF over GST control)"
same,binding signal,GABPA,"1.52 fold enrichment (6-mer frequency, TF over GST control)"
same,binding signal,ERG,"1.48 fold enrichment (6-mer frequency, TF over GST control)"
same,binding signal,ELF1,"1.35 fold enrichment (6-mer frequency, TF over GST control)"
same,binding signal,EHF,"1.42 fold enrichment (6-mer frequency, TF over GST control)"
same,binding signal,SPI1,"1.32 fold enrichment (6-mer frequency, TF over GST control)"
same,binding signal,SPIB,"1.45 fold enrichment (6-mer frequency, TF over GST control)"
same,binding signal,ELK3,"1.22 fold enrichment (6-mer frequency, TF over GST control)"
same,binding signal,FEV,"1.35 fold enrichment (6-mer frequency, TF over GST control)"
same,binding signal,ETV5,"1.41 fold enrichment (6-mer frequency, TF over GST control)"
same,binding signal,HSF1,"1.13 fold enrichment (6-mer frequency, TF over GST control)"
same,binding signal,SPIC,"1.55 fold enrichment (6-mer frequency, TF over GST control)"
same,binding signal,ELF4,"1.29 fold enrichment (6-mer frequency, TF over GST control)"
same,binding signal,ELK4,"1.49 fold enrichment (6-mer frequency, TF over GST control)"
same,binding signal,ETV2,"1.2 fold enrichment (6-mer frequency, TF over GST control)"
same,binding signal,ELF3,"1.4 fold enrichment (6-mer frequency, TF over GST control)"
same,binding signal,CRX,"1.28 fold enrichment (6-mer frequency, TF over GST control)"
same,binding signal,ETV1,"1.33 fold enrichment (6-mer frequency, TF over GST control)"
